Experimental data: PubChem BioAssay (EPA / NIEHS)
Some compounds were tested as several samples or in several runs, with calls that do not always agree. Active and inactive are the calls of the source. The calls were made as follows: active = hit-call score of the fitted dose curve at least 0.9, where 1 is the maximum; inactive = score below 0.9.

Test: ATG_PPRE_CIS: Attagene CIS-FACTORIAL HepG2 Assay for human Peroxisome Proliferator-activated Response Element (PPRE) (AID 2282958)
Conditions: HepG2 PPRE cis-element reporter, Attagene transcription factor profiling; actives raise or lower the signal
Description: ATG_CIS is a cell-based, multiplexed-readout assay that uses HepG2, a human liver cell line, with measurements taken at 24 hours after chemical dosing in a 24-well plate.ATG_PPRE_CIS is one of 52 assay component(s) measured or calculated from the ATG_CIS assay. It is designed to make measurements of mRNA induction, a form of inducible reporter, as detected with fluorescence intensity signals by Reverse transcription polymerase chain reaction (RT-PCR) and Capillary electrophoresis technology.Data from the assay component ATG_PPRE_CIS was analyzed into 1 assay endpoint. This assay endpoint, ATG_PPRE_CIS, was analyzed with bidirectional fitting relative to DMSO as the negative control and baseline of activity. Using a type of inducible reporter, measures of mRNA for gain or loss-of-signal activity can be used to understand the reporter gene at the transcription factor-level as they relate to the gene PPARA and PPARD and PPARG. Furthermore, this assay endpoint can be referred to as a primary readout, because this assay has produced multiple assay endpoints where this one serves a reporter gene function. To generalize the intended target to other relatable targets, this assay endpoint is annotated to the nuclear receptor intended target family, where the subfamily is non-steroidal.
Human liver HepG2 cells are transiently transfected with multiple reporter transcription units (MRTUs) in 6-well plates using FuGene 6 reagent (Roche; 3 ml FuGene/1 mg DNA). The MRTU constructs are regulated by a cis-regulating element (promoter). […] A major difference between the CIS and TRANS system is that in CIS activities of endogenous TFs are measured, whereas the TRANS assay evaluates changes in activities of exogenous, chimeric NR-Gal4 proteins. […] At the end of 24 hour incubation, total RNA was isolated using TriZol reagent (Invitrogen). The isolated RNA is then reverse-transcribed using oligo(dT) primer and Mo-MLV reverse transcriptase (Invitrogen) with DNAse I (Ambion) treatment for 30 min. The one-tenth of the produced cDNA was amplified by PCR using Taq DNA polymerase (Invitrogen) and two reporter sequence-specific primers. The PCR products were fluorescently labeled by primer extension with 6-arboxyfluorescein (6-FAM) 5'-labeled reporter sequence-specific primer (2 min at 95 C, 20 s at 68 C and 10 min at 72 C) and these products were digested with 5U of HpaI (New England Biolabs) for 2h at 37 C. The fragments were purified using Qiaquick PCR columns (Qiagen), analyzed on an ABI 3130xL genetic analyzer (Applied Biosystems) with peak positions identified by using a set of X-rhodamine (ROX)-labeled MapMarker1000 molecular weight standards (BioVentures). The raw capillary electrophoresis data was processed using Attagraph software (Attagene).

SMILES	outcome	AC50
FC(F)(F)COC(OCC(F)(F)F)OCC(F)(F)F	inactive	
NC(=O)NN=Cc1ccc([N+](=O)[O-])o1	inactive	
NCC(F)(F)C(F)(F)C(F)(F)C(F)(F)F	inactive	
O=S1(=O)CCCO1	inactive	
CCCCCOC(C)=O	inactive	
FC(F)(F)C(F)(F)C(F)(F)C(F)(F)C(F)(F)C(F)(F)I	inactive	
CCCOc1ccc(S(=O)(=O)N2CCN(CC)CC2)cc1-c1nc2c(CC)n(Cc3ccccn3)nc2c(=O)[nH]1	inactive	
OC(CCl)CCl	inactive	
C[C@]12C=CC(=O)C=C1CC[C@H]1[C@@H]3C[C@@H](O)[C@](O)(C(=O)CO)[C@@]3(C)C[C@H](O)[C@@]12F	inactive	
CCCCCCCCCC	inactive	
O=C(O)c1cccc(C(=O)O)c1	inactive	
Cn1c(=O)c2[nH]cnc2n(C)c1=O	inactive	
OCC(CO)(CO)CO	inactive	
CCCCC(CC)C(=O)OCCOCCOCCOC(=O)C(CC)CCCC (stereo not given)	inactive	
C=CN1CCCC1=O	inactive	
CCCc1ccccc1	inactive	
OC[C@H]1O[C@@](CO)(O[C@H]2O[C@H](CO)[C@@H](O)[C@H](O)[C@H]2O)[C@@H](O)[C@@H]1O	inactive	
C[C@@H](Oc1ccc(CNC(=O)c2cccnc2Oc2ccc3c(c2)OCO3)c(F)c1)C(=O)O	inactive	
CC(=O)c1ccccc1	inactive	

SMILES	outcome	AC50
FC(F)=C(F)C(F)(F)C(F)(F)C(F)(F)C(F)(F)C(F)(F)C(F)(F)F	inactive	
O=C(N[C@H](CO)[C@H](O)c1ccc([N+](=O)[O-])cc1)C(Cl)Cl	inactive	
O=S(=O)(O)CCC(F)(F)C(F)(F)C(F)(F)C(F)(F)C(F)(F)C(F)(F)F	inactive	
Cn1cc[nH]c1=S	inactive	
OC(O)(C(F)C(O)(O)C(F)(F)F)C(F)(F)F	inactive	3.62 µM (active)
CCCCN1C(=O)[C@@H]([C@H](O)C2CCCCC2)NC(=O)C12CCN(Cc1ccc(Oc3ccc(C(=O)O)cc3)cc1)CC2		54 µM (active)
CCCCOC(=O)c1ccccc1	inactive	
CCc1ccc(O)c(C(C)(C)C)c1		42 µM (active)
CC(C)CCCCCCOC(=O)C1CCCCC1C(=O)OCCCCCCC(C)C (stereo not given)	inactive	
CCOc1ccc2[nH]cc(C(=O)NCc3ccccc3)c(=O)c2n1	inactive	
c1ccc2c(c1)-c1cccc3c1c-2cc1ccccc13	inactive	2.26 µM (active)
NC(N)=O	inactive	
CNC(C)=O	inactive	
O=C(Cl)C(F)(F)C(F)(F)C(F)(F)C(=O)Cl	inactive	
c1ccc(C(O[C@@H]2CCCN(CCc3ccc4c(c3)OCO4)C2)c2ccccc2)cc1	inactive	
Cc1cccc(O)c1C	inactive	
O=C1CN(N=Cc2ccc([N+](=O)[O-])o2)C(=O)N1	inactive	
CC[C@H](C)C(=O)O[C@H]1C[C@H](O)C=C2C=C[C@H](C)[C@H](CC[C@@H](O)C[C@@H](O)CC(=O)O)[C@H]21	inactive	
OC(Cn1cncn1)(Cn1cncn1)c1ccc(F)cc1F	inactive	
